Measured values: PubChem BioAssay AID651730 (NMMLSC, 2012)
Activity calls are given as the source filed them. How the calls were made is not given here.

Experiment: V-ATPase regulators in yeast, S. cerevisiae, pHLuorin, powder sets 2-3, dose response (AID 651730)
Conditions: S. cerevisiae vacuolar pH, pHluorin fluorescence; series mostly up to 100 µM

outcome, inactive:
Cc1ccc(C(=O)N2CCN(c3nc4ccc(F)cc4s3)CC2)o1
CS(=O)(=O)Cc1cccc(C(=O)N2CCN(c3nc4ccc(F)cc4s3)CC2)c1
O=C(c1ccc(C(F)(F)F)o1)N1CCN(c2nc3ccc(F)cc3s2)CC1
CS(=O)(=O)c1cccc(C(=O)Nc2ccccc2N2CCOCC2)c1
O=C(Nc1ccccc1N1CCOCC1)c1ccc(-c2ccccc2)o1
O=C(c1ccc(-c2ccccc2)o1)N1CCN(c2nc3ccc(F)cc3s2)CC1
O=C(c1cc(CO)ccn1)N1CCN(c2nc3ccc(F)cc3s2)CC1
COCc1cccc(C(=O)Nc2ccccc2N2CCOCC2)c1
O=C(Nc1ccccc1N1CCOCC1)c1ccc(C(F)(F)F)o1
N#Cc1ccnc(C(=O)Nc2ccccc2N2CCOCC2)c1
CS(=O)(=O)c1ccc(C(=O)Nc2ccccc2N2CCOCC2)o1
NS(=O)(=O)c1ccc(C(=O)N2CCN(c3nc4ccc(F)cc4s3)CC2)o1
Nc1cncc(C(=O)Nc2ccccc2N2CCOCC2)n1
Cc1ccnc(C(=O)Nc2ccccc2N2CCOCC2)c1
O=C(Nc1ccccc1N1CCOCC1)c1cccc(Cl)n1
Cc1cccc(C(=O)N2CCN(c3nc4ccc(F)cc4s3)CC2)n1
CN(C)Cc1cccc(C(=O)N2CCN(c3nc4ccc(F)cc4s3)CC2)c1
Cc1cncc(C(=O)N2CCN(c3nc4ccc(F)cc4s3)CC2)n1
NS(=O)(=O)c1cccc(C(=O)N2CCN(c3nc4ccc(F)cc4s3)CC2)c1
